# Assays:
# Experiment in all cases: DAPPL (digital affinity profiling via proximity ligation, sequencing); 10 mM Tris-HCl pH 7.5, 50 mM NaCl, 1 mM DTT, 4% glycerol, room temperature, 30 min; GST-TFs on glutathione beads, 16-mer random dsDNA library, 0.1% formaldehyde crosslink after washing; high values mean tight binding
# Settings in all cases: protein: recombinant; tags: N-terminal GST; dsDNA, one strand shown
# ERF = biological target: T1, ERF (Homo sapiens, UniProt P50548 1-548)
# T1 sequence: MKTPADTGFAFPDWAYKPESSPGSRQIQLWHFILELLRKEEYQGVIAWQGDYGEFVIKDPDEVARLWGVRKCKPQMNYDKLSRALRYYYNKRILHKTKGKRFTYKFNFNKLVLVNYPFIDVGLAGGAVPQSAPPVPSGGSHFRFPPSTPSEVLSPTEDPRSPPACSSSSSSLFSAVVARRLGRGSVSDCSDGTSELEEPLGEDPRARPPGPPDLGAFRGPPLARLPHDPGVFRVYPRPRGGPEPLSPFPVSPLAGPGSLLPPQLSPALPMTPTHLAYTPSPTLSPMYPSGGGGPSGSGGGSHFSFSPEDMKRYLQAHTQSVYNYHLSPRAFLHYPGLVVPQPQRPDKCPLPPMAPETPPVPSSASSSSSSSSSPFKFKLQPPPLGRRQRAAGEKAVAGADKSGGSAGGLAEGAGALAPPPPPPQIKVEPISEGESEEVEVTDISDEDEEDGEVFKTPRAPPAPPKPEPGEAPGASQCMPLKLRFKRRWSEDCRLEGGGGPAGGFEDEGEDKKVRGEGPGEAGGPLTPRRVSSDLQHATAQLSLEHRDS
# Outline: (§1)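 Each value of binding signal is a hexamer's read frequency for a factor divided by the same hexamer's frequency in the tag-only sample. Barcoded, bead-captured GST fusions of human transcription factors made in yeast were pooled with that sample and incubated with 200 nmole of a random double-stranded 16-mer DNA library in Tris/NaCl/DTT/glycerol buffer at room temperature for 30 min. Washing, 0.1% formaldehyde crosslinking, proximity ligation, PCR and Illumina NextSeq500 sequencing followed.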
# ETV3L = biological target: T2, ETV3L (Homo sapiens, UniProt Q6ZN32 1-361)
# T2 sequence: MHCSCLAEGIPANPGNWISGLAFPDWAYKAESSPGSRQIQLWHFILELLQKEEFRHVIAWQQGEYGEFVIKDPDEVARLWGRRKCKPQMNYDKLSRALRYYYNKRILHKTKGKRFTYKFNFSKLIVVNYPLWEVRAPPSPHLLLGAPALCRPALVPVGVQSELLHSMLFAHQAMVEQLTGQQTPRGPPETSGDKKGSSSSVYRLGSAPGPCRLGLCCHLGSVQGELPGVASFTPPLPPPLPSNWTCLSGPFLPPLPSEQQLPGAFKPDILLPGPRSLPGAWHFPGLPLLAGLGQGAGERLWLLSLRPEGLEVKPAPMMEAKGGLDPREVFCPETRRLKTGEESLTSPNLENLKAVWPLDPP
# Outline: as §1
# ETS2 = biological target: T3, ETS2 (Homo sapiens, UniProt P15036 1-469)
# T3 sequence: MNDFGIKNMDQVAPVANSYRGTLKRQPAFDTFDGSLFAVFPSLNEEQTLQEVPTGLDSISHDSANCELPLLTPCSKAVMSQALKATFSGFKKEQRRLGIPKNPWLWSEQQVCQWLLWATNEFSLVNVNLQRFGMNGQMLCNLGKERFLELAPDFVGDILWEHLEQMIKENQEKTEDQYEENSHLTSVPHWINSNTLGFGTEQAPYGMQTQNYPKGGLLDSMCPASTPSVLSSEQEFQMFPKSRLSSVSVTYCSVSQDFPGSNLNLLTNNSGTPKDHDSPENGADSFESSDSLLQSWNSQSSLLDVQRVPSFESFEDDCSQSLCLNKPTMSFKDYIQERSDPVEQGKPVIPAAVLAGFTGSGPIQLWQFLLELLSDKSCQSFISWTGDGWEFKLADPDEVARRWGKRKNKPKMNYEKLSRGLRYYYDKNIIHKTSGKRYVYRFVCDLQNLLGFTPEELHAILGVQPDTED
# Outline: as §1
# SPDEF = biological target: T4, SPDEF (Homo sapiens, UniProt O95238 1-335)
# T4 sequence: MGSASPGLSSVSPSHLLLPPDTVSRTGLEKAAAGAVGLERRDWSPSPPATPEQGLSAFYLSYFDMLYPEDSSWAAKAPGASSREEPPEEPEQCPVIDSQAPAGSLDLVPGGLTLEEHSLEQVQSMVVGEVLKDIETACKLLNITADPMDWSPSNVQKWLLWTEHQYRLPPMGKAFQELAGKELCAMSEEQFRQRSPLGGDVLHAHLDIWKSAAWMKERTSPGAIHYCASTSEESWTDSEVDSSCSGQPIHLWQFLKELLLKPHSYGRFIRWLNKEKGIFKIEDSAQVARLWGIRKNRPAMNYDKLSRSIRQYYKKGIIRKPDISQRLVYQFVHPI
# Outline: as §1
# ETV7 = biological target: T5, ETV7 (Homo sapiens, UniProt Q9Y603 1-341)
# T5 sequence: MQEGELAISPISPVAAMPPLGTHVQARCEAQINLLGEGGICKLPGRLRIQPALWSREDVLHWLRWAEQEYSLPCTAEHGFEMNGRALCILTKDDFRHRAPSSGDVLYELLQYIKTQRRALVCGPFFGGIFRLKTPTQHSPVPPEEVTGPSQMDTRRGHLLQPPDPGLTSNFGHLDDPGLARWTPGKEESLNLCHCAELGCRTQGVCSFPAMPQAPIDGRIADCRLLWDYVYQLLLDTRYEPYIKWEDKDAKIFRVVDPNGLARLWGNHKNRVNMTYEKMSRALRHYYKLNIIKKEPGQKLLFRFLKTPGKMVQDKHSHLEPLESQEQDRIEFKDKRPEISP
# Outline: as §1
# ELF5 = biological target: T6, ELF5 (Homo sapiens, UniProt Q9UKW6-2 1-255)
# T6 sequence: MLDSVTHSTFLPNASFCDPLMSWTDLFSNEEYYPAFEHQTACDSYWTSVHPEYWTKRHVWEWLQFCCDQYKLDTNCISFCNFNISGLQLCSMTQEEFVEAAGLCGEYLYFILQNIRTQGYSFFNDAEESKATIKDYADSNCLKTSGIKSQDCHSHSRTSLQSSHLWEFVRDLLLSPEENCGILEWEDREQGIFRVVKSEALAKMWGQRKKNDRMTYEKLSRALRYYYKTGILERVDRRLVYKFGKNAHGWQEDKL
# Outline: as §1
# ETV3 = biological target: T7, ETV3 (Homo sapiens, UniProt P41162-2 1-143)
# T7 sequence: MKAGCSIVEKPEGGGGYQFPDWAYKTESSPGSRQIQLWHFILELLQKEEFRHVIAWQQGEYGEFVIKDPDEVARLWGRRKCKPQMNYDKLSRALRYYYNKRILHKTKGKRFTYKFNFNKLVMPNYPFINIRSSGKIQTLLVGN
# Outline: as §1
# ETV6 = ETV6 (Homo sapiens, UniProt P41212 1-452)
# Outline: as §1
# ETV6, sequence (P41212 whole entry): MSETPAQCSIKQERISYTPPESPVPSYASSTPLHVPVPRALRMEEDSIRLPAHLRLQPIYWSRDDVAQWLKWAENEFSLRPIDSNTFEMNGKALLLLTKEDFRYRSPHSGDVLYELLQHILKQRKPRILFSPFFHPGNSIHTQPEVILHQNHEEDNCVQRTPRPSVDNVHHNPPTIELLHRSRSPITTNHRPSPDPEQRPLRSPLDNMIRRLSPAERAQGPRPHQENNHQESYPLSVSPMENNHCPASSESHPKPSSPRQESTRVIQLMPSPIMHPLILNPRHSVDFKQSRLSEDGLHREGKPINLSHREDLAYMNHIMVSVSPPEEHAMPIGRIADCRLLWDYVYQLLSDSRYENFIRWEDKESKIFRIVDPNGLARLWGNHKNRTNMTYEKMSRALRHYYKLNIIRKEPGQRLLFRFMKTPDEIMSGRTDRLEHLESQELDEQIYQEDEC
Sequence,binding signal (ERF),binding signal (ETV3L),binding signal (ETS2),binding signal (SPDEF),binding signal (ETV7),binding signal (ELF5),binding signal (ETV3),binding signal (ETV6)
CGAAAC,"1.24 fold enrichment (6-mer frequency, TF over GST control)","1.22 fold enrichment (6-mer frequency, TF over GST control)","1.16 fold enrichment (6-mer frequency, TF over GST control)","1.22 fold enrichment (6-mer frequency, TF over GST control)","1.22 fold enrichment (6-mer frequency, TF over GST control)","1.12 fold enrichment (6-mer frequency, TF over GST control)","1.08 fold enrichment (6-mer frequency, TF over GST control)","1.16 fold enrichment (6-mer frequency, TF over GST control)"
GTCCCT,"1.22 fold enrichment (6-mer frequency, TF over GST control)","1.16 fold enrichment (6-mer frequency, TF over GST control)","1.31 fold enrichment (6-mer frequency, TF over GST control)","1.37 fold enrichment (6-mer frequency, TF over GST control)","1.22 fold enrichment (6-mer frequency, TF over GST control)","1.23 fold enrichment (6-mer frequency, TF over GST control)","1.26 fold enrichment (6-mer frequency, TF over GST control)","1.21 fold enrichment (6-mer frequency, TF over GST control)"
TACGCA,"1.28 fold enrichment (6-mer frequency, TF over GST control)","1.12 fold enrichment (6-mer frequency, TF over GST control)","1.2 fold enrichment (6-mer frequency, TF over GST control)","1.16 fold enrichment (6-mer frequency, TF over GST control)","1.12 fold enrichment (6-mer frequency, TF over GST control)","1.11 fold enrichment (6-mer frequency, TF over GST control)","1.1 fold enrichment (6-mer frequency, TF over GST control)","1.18 fold enrichment (6-mer frequency, TF over GST control)"
TACGCC,"1.36 fold enrichment (6-mer frequency, TF over GST control)","1.36 fold enrichment (6-mer frequency, TF over GST control)","1.29 fold enrichment (6-mer frequency, TF over GST control)","1.26 fold enrichment (6-mer frequency, TF over GST control)","1.19 fold enrichment (6-mer frequency, TF over GST control)","1.2 fold enrichment (6-mer frequency, TF over GST control)","1.27 fold enrichment (6-mer frequency, TF over GST control)","1.28 fold enrichment (6-mer frequency, TF over GST control)"
AGATGA,"1.18 fold enrichment (6-mer frequency, TF over GST control)","1.01 fold enrichment (6-mer frequency, TF over GST control)","1.05 fold enrichment (6-mer frequency, TF over GST control)","1.14 fold enrichment (6-mer frequency, TF over GST control)","1.15 fold enrichment (6-mer frequency, TF over GST control)","1.05 fold enrichment (6-mer frequency, TF over GST control)","1.1 fold enrichment (6-mer frequency, TF over GST control)","1.13 fold enrichment (6-mer frequency, TF over GST control)"

# — PMC7862700, “An all-to-all approach to the identification of sequence-specific readers for epigenetic DNA modifications on cytosine”
